# Measured values reported in PubChem BioAssay (EPA / NIEHS).
# Active and inactive are the calls of the source. Rule for the calls: active = hit-call score of the fitted dose curve at least 0.9, where 1 is the maximum; inactive = score below 0.9.
# Experiment: BSK_3C_SRB: Viability Assessment in the BioMAP Diversity Plus: 3C Assay (AID 2283023);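 note: fitted both ways against DMSO so a hit may be signal rise or drop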
# Details: primary human endothelial cells (HUVEC)
# Procedure: BSK_3C is a cell-based, multiplexed-readout assay that uses umbilical vein endothelium, a human vascular primary cell, with measurements taken at 24 hours after chemical dosing in a 96-well plate.BSK_3C_SRB is an assay component measured in the BSK_3C assay. It measures 0.1% sulforhodamine related to cell death using Sulforhodamine staining technology.Data from the assay component BSK_3C_SRB was analyzed into 1 assay endpoint. This assay endpoint, BSK_3C_SRB, was analyzed with bidirectional fitting relative to DMSO as the negative control and baseline of activity. Using a type of viability reporter, gain or loss-of-signal activity can be used to understand changes in the signaling. Furthermore, this assay endpoint can be referred to as a primary readout, because this assay has produced multiple assay endpoints where this one serves a signaling function. To generalize the intended target to other relatable targets, this assay endpoint is annotated to the cell morphology intended target family, where the subfamily is cell conformation.
# The levels of cell surface (or secreted, indicated by the prefix "s") biomarker endpoints were measured by ELISA. Overt cytotoxicity to cells in confluent adherent cultures (all systems other than the BT system) was assessed by measuring total protein levels using sulforhodamine B (SRB) staining in parallel cultures at the time of biomarker measurements, indicated as SRB endpoints. For proliferation assays for adherent cell types, individual cell types are cultured at sub-confluence and relative cell numbers quantified by SRB staining at time points optimized for each system (48 h: 3C and CASM3C systems; 72 h: BT and HDF3CGF systems; 96 h: SAg system). SRB was performed by staining cells with 0.1% SRB after fixation with 10% TCA and reading wells at 560 nm.Viability and proliferation of PBMC (T cells) was quantified by Alamar Blue reduction for the SAg and BT systems. For PBMC viability (referred to as PBMC Cytotoxicity within the assay endpoint names), cells were plated (75,000/well in a 96-well plate) and then chemical samples added for 1 h before addition of activators, SEB and TSST-1 (20 ng/mL final concentration each). Cells were incubated for 90 h. Then, Alamar Blue (20 uL/well) (Invitrogen, Cat DAL1100) was added for 6 h, and the plates were read with a fluorescence microplate reader at 546/580 nm (excitation/emission). For PBMC proliferation, cells were plated and activated as above but incubated for only 16 h prior to addition of Alamar Blue. Plates were read after 6 h.
Compound,AC50,outcome
CCCCCCCCn1sccc1=O,20.8 µM (active),–
CO[C@@H]1[C@H](OC(=O)NC(=O)CCl)CC[C@]2(CO2)[C@H]1[C@@]1(C)O[C@@H]1CC=C(C)C,–,inactive
[O-][Cl+]O,–,inactive
O=C1CCCO1,–,inactive
ClC1=C(Cl)C2(Cl)C3C(Cl)C=CC3C1(Cl)C2(Cl)Cl (stereo not given),28.7 µM (active),–
O=C(Oc1ccc(Br)cc1)N1CCN2CCC1CC2,–,inactive
C=CCc1ccc2c(c1)OCO2,–,inactive
N#CC(Br)Br,–,inactive
C[C@]12C=CC3=C4CCC(=O)C=C4CC[C@H]3[C@@H]1CC[C@@H]2O,7.77 µM (active),–
Oc1ccccc1Cl,–,inactive
COC(=O)Nc1nc2ccccc2[nH]1,8.51 µM (active),–
Nc1ccc(Cl)cc1N,–,inactive
C[N+](C)(C)CC1CO1 (stereo not given),–,inactive
c1ccc(N=Nc2ccccc2)cc1,–,inactive
CC(C)(OOC(C)(C)c1ccccc1)c1ccccc1,36.5 µM (active),–
Brc1ccc(Oc2ccccc2)cc1,28.9 µM (active),–
CCCCCCCCCCCCCN1CC(C)OC(C)C1 (stereo not given),–,inactive
Cc1cc(N=Nc2ccccc2C)ccc1N,11.1 µM (active),–
O=C(N[C@H](c1ccccc1)[C@@H]1CN2CCC1CC2)c1c(Cl)ccc(C(F)(F)F)c1Cl,29.7 µM (active),–
Clc1ccc(C(c2ccc(Cl)cc2)C(Cl)(Cl)Cl)cc1,28.5 µM (active),–

Compound,AC50,outcome
OCCCBr,–,inactive
CN(C)C(=O)Nc1ccc(Cl)cc1,–,inactive
Nc1ccc(Oc2ccc(N)cc2)cc1,–,inactive
[Cl-].[Cl-].[Hg+2],30.3 µM (active),–
CCCCOC(=O)c1ccccc1C(=O)OCc1ccccc1,–,inactive
O=P(OCCCl)(OCCCl)OCCCl,–,inactive
CCCCC(CC)COC(=O)c1ccc(C(=O)OCC(CC)CCCC)c(C(=O)OCC(CC)CCCC)c1 (stereo not given),–,inactive
c1ccc(C2CO2)cc1 (stereo not given),–,inactive
Oc1ccc2ccc3cccc4ccc1c2c34,30 µM (active),–
CS(=O)(=O)NC(=O)c1cc(Oc2ccc(C(F)(F)F)cc2Cl)ccc1[N+](=O)[O-],–,inactive
Cn1cc(-c2ccccc2)c(=O)c(-c2cccc(C(F)(F)F)c2)c1,–,inactive
COP(=S)(OC)SCN1C(=O)c2ccccc2C1=O,–,inactive
CC(C)(C)C(O)(CCc1ccc(Cl)cc1)Cn1cncn1 (stereo not given),–,inactive
N#CC(Br)(Br)C(N)=O,–,inactive
CCC12COCN1COC2,–,inactive
O=[N+]([O-])C(Br)(CO)CO,15.3 µM (active),–
c1ccc(NNc2ccccc2)cc1,–,inactive
CCC(C)c1ccc(O)cc1 (stereo not given),–,inactive
CC(C)(C)OOC(C)(C)CCC(C)(C)OOC(C)(C)C,–,inactive
CCN(CC)CCO,–,inactive
